Screening results (PubChem)
This is a sample that favours compounds with a hit; in the whole collection about 2% have one here.
Kir21 block – inhibitors of mouse Kir2.1 inward-rectifier potassium channel | P35561 | HEK293-Kir2.1, FluxOR thallium flux fluorescence; stronger effect = lower value | B-score at 10 µM | hit rate 0.85% among 310,000;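 active = fluorescence ratio B-score at or below minus 3 SD of library scores, with starting-brightness B-score within 2 SD, cut at about -4.2 in these data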;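 note: channel flux triggered by added potassium and thallium sulfate stimulus; B-score of peak minus minimum fluorescence over baseline after thallium stimulus; more negative B-score means stronger Kir2.1 block with less thallium influx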
CHT inh – inhibits the human high affinity choline transporter; Q9GZV3; CHT-expressing cells, membrane potential dye, choline response; stronger effect = lower value; B-score at 10 µM; hit rate 0.86% among 310,000;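 active = B-score over 3 SD under the library average, and starting fluorescence ratio not unusually high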;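 note: choline stimulus applied at its EC90 after an EC20 pre-addition; B-score computed on integrated fluorescence ratio after choline addition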
Target sequence (Q9GZV3 whole entry, looked up): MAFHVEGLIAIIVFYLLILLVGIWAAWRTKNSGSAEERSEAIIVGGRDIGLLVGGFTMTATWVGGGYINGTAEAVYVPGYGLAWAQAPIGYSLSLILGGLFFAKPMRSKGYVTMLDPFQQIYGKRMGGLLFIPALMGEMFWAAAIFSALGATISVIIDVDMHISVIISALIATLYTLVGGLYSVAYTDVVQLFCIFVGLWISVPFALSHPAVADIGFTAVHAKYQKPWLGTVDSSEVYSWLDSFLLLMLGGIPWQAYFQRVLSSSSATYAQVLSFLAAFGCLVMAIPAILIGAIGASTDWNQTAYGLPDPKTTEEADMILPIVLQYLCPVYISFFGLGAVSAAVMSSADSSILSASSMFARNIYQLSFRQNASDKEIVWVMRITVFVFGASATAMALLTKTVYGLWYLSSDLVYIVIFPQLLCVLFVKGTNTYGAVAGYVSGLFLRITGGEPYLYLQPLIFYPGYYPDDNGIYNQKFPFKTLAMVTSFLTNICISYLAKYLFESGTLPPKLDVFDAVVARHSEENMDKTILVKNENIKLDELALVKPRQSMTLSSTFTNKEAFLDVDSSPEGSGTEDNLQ
TAG inh – inhibitors of triacylglycerol accumulation; H9c2 cells, Nile Red lipid (TAG) fluorescence; cells loaded with 200 µM oleic acid; inhibition, % at 12.5 µM; hit rate 0.66% among 230,000; AID 651582;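 active = pattern-corrected inhibition of lipid staining of at least 50% with the nuclear-stain viability signal not falling by more than 50%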;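 note: 0% = DMSO wells and 100% = triacsin C control wells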
CHT PAM – human CHT allosteric activation; CHT-expressing cells, membrane potential dye, choline EC20; stronger effect = higher value; LV-AA mutant CHT in HEK293 cells; B-score at 10 µM; hit rate 0.49% among 310,000; AID 488977;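 active = initial fluorescence not abnormally high and integrated response B-score, plate-corrected, over 3 SD above library mean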
CHT act confirm – confirmation of human choline transporter (CHT) activators. CHT-expressing cells, membrane potential dye fluorescence (FDSS); % of choline EC20–EC90 response window; HEK293 expressing CHT LV-AA mutant; choline added at its EC20. AID 504833. activation, % at 10 µM. shares compounds with CHT PAM. hit rate 91% among 2,500;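 active = primary screen active, with duplicate mean activation above negative control mean plus 3 SD, cut at about 11% in these data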
HEK293 MP dye – activity in parental HEK293 cells lacking CHT. hit rate 62% among 2,500. ratio readout change at 10 µM, hits read low. membrane potential dye fluorescence (FDSS); measured after EC20 choline addition. shares compounds with CHT PAM;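 active = duplicate-averaged ratio beyond 3 SD from buffer wells, up or down, though filed actives are nearly all decreases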
The depositor's hits bear a star; i = inactive; . = not tested or not shown.

SMILES	Kir21 block	CHT inh	TAG inh	CHT PAM	CHT act confirm	HEK293 MP dye
COc1ccc(/C=N/NC(=O)CNC(=O)COc2ccccc2)cc1	1.9	i	.	i	.	.
c1ccc(-c2ccc(C3=Nn4c(Cn5nnc6ccccc65)nnc4SC3)cc2)cc1	0.23	i	-2	i	.	.
Cn1c(=O)c2cc(NC(=S)NCc3ccccc3F)ccc2n1Cc1cccc(C(F)(F)F)c1	.	.	24	.	.	.
CC(NC(=O)CCNC(=O)c1ccc(Br)cc1)c1ccc(S(N)(=O)=O)cc1 (configuration not stated)	1.4	i	8	i	.	.
Cc1ccc(NC(=O)C(c2ccccc2)N2CCN(CC(=O)NC3CC3)CC2)cc1Cl (configuration not stated)	.	.	-1	.	.	.
CCOC(=O)N1CCC(NC(=O)Cn2nc(Cc3ccncc3)c3ccccc3c2=O)CC1	-1.9	i	1	i	.	.
O=C(CCl)N(Cc1ccccc1)c1ccccc1	-0.03	i	34	i	.	.
Cc1ccc(C(=O)C[n+]2cccc3cc(C)ccc32)cc1	-0.13	i	-10	i	38*	-35*
CCCCCCn1cc(C(=O)O)c(=O)c2cc(F)c(N3CCN(C)CC3)cc21	1.7	i	15	6.9*	59*	-76*
CCCCOc1ccc(C(=O)Nc2ccc(SC(F)F)cc2)cc1OC	-0.3	i	19	i	.	.
COc1ccc(NS(=O)(=O)c2ccc(S(=O)(=O)N3CCCC3)cc2)cc1Cl	-2.3	i	.	i	.	.
CC(CCc1ccccc1)NC(=O)CN(C)Cc1ccccc1F (configuration not stated)	-0.38	i	-14	i	.	.
Cc1ccc(NC(=O)COC(=O)Cc2ccc(Br)cc2)cc1S(=O)(=O)N1CCOCC1	.	.	4	.	.	.
CC1(C)CC2CC(C)(CN2/C=N/c2sc3c(c2C#N)CC(C)(C)NC3(C)C)C1 (configuration not stated)	0.39	i	8	8*	35*	i
COc1ccc(/C=C/C(=O)NCCCc2ccccc2)cc1	3.3	i	.	6.6*	38*	i
Cc1cc(Oc2ccc3ccccc3c2)nc(SCC(=O)c2ccccc2)n1	-2.3	i	.	8*	53*	i
Cc1ccc2c(CN3CCN(CCO)CC3)cc(=O)oc2c1C	-0.15	i	.	8.9*	54*	-59*
COCCC1CCCCN1C(=O)c1ccc(OC2CCN(C(C)=O)CC2)c(OC)c1 (configuration not stated)	-0.22	i	.	i	.	.
CCOc1ccc(OCCC(=O)OCC(=O)N(CC)c2c(N)n(Cc3ccccc3)c(=O)[nH]c2=O)cc1	.	.	1	.	.	.
Cc1cc(NCCNC2=CC(=O)CCC2)nc2ccccc12	2.1	i	.	i	48*	-47*
CCOc1ccccc1N(CC(=O)Nc1ccc(S(=O)(=O)N2CCCC2)cc1)S(C)(=O)=O	-0.19	i	15	i	.	.
O=C(NC1CCCCC1)C(c1cccs1)N(Cc1cccs1)C(=O)c1cccs1 (configuration not stated)	-0.25	i	1	9.2*	30*	i
CCC1COCCS(=O)(=O)N1Cc1ccccc1 (configuration not stated)	0.64	i	-18	i	.	.
Cc1c(-n2cc(C(=O)O)c(=O)c3cc(F)c(N4CCCC4)c(F)c32)c(=O)n(-c2ccccc2)n1C	-0.36	i	-16	i	.	.
CCOC(=O)N1CCN(Cc2nc3cc(NC(=O)c4ccco4)ccc3n2C)CC1	0.53	i	.	i	.	.
SMILES	Kir21 block	CHT inh	TAG inh	CHT PAM	CHT act confirm	HEK293 MP dye
Cc1ccnc(NC(=O)C(C)N2C(=O)c3ccccc3S2(=O)=O)c1 (configuration not stated)	0.23	i	-1	10*	6	i
C(=N\Nc1ccc2nncn2n1)/c1ccccn1	0.01	i	28	i	24*	-54*
CCCCN(CCCC)C(=O)CSc1nnc(-c2cc(OC)c(OC)c(OC)c2)o1	-1.6	i	.	i	.	.
O=C(CCC1CCCCC1)NCCN1C2=NC[C@H](Cc3ccc(O)cc3)N2C[C@H]1Cc1ccc(O)cc1	1.7	i	-1	i	.	.
Cc1cc(C(=O)NC(Cc2ccccc2)C(=O)O)c(C)o1 (configuration not stated)	0.22	i	-3	i	.	.
Cc1ccc(NCC(=O)c2ccc([N+](=O)[O-])cc2)cc1	-0.07	i	10	6.4*	11*	-23*
COc1c(O)c(=O)n2c3ccccc3c3ccnc1c32	-0.02	i	.	i	41*	i
Fc1ccc(/C=N/Nc2cc(N3CCOCC3)ncn2)cc1	0.55	i	35	i	.	.
Cc1nc2ccccn2c1C(=O)N/N=C/c1ccc([N+](=O)[O-])o1	-2.2	i	11	i	31*	-39*
CN(C)S(=O)(=O)c1cc(NC(=O)CNCc2ccccc2)ccc1Cl	-1.6	i	.	i	.	.
O=c1onc(-c2ccccc2Cl)n1-c1ccccc1Cl	-0.02	i	2	i	.	.
CN(C)c1cc[n+](Cc2c(Cl)cccc2Cl)cc1	-0.64	i	-127	6.8*	43*	-46*
Cc1ccc2c(c1)N(C)/C(=C/c1cccc[n+]1CCO)S2	-2.2	i	.	i	.	.
COc1cccc(CNC(=O)CCC2CCCN(c3cc(C)nc(N(C)C)n3)C2)c1 (configuration not stated)	-0.51	i	-5	i	48*	-40*
CC1=Nc2ccc(C)c3nc(C)cc(c23)N1c1ccc(C)cc1	1.8	i	-9	8.5*	42*	-60*
COc1ccc2c(c1)c(C(=O)CN1CCCCC1)c(C)n2C	0.53	i	24	i	44*	-51*
CCOC(=O)n1cc(C(=O)c2ccccc2O)cn1	0.84	i	.	i	30*	-38*
O=C(COC(=O)c1ccc2c(=O)n3c(nc2c1)CCC3)NC1CCS(=O)(=O)C1 (configuration not stated)	-0.46	i	-9	i	40*	-48*
O=C(N/N=C/c1cc([N+](=O)[O-])ccc1O)c1ccncc1	0.12	i	-1	i	36*	-39*
CCC(CC)c1nnc(NC(=O)c2nc3nc(C)cc(C)n3n2)s1	-0.85	i	-7	7.3*	30*	-31*
CN(CC(=O)NCCc1ccc(F)cc1)Cc1ccccc1	-0.65	i	.	i	.	.
C=CCNC(=O)CN1C(=O)c2cccc3cccc1c23	-0.2	i	.	i	.	.
COc1ccc(NC(=O)C(c2ccccc2)N2CCN(c3ccccn3)CC2)cc1Cl (configuration not stated)	-0.98	i	1	7.9*	22*	i
COc1ccc(OCCNc2cc(N3CCCCC3)ccc2[N+](=O)[O-])cc1	-0.44	i	-11	i	.	.
